# Mcl1-Bid inh: Mcl-1/Bid interaction inhibition; AID 1021; inhibition, % at 21.7 µM; TR-FRET Mcl-1/Bid-Dy647 peptide binding, 1536-well; 220,000 compounds, 0.97% hits; Q07820;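 active = compounds that cut the binding signal by more than half at the single screening dose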;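 note: His-tagged Mcl-1 with europium anti-His antibody binding Bid BH3 peptide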
# Target sequence (Q07820 whole entry, looked up): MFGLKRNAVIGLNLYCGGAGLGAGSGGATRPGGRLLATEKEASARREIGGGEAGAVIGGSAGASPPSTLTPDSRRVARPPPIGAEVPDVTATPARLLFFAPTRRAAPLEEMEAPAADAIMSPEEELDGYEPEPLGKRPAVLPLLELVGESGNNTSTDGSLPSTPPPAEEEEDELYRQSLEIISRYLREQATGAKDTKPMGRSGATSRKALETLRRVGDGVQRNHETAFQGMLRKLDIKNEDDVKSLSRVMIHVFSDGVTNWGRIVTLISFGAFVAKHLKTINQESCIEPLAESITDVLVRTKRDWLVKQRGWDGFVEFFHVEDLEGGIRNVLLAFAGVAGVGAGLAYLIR
# Mcl1-Noxa inh: Mcl-1/Noxa interaction inhibition | 220,000 compounds, 1.5% hits | inhibition, % at 21.7 µM | Q07820 | TR-FRET Mcl-1/Noxa peptide binding, 2 h;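 active = compounds that cut the protein-peptide binding signal by more than 50% relative to plate controls in a single-dose test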;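 note: His-tagged Mcl-1 with rhodamine Noxa BH3 peptide and terbium anti-His antibody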
# BCLXL inh: Bcl-xL (human) inhibition | inhibition, % at 10.9 µM | GST-Bcl-xL / FITC-Bim BH3 peptide fluorescence polarization | Q07817 | 320,000 compounds, 0.7% hits | AID 2129;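 active = inhibition above the mean of all tested compounds plus 3 SD, cutoff set per campaign, cut at about 30% in these data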;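 note: inhibitors lower millipolarization by displacing the labeled peptide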
# Target sequence (Q07817 whole entry, looked up): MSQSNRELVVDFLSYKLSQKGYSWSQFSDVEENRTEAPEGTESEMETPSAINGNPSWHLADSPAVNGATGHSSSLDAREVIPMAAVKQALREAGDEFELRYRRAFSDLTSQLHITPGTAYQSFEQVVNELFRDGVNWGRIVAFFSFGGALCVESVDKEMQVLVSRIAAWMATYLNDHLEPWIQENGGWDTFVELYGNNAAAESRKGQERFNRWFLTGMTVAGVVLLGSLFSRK
# MCL1 BIM primary: MCL1-BIM-BH3 interaction inhibition (human); Q07820; GST-MCL1 / FITC-Bim-BH3 fluorescence polarization; inhibition, % at 10.9 µM; 320,000 compounds, 0.68% hits; AID 2057;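 active = inhibition above the mean inhibition of all tested compounds plus 3 SD, set per campaign, cut at about 40% in these data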;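 note: higher means more loss of mP so more displacement of Bim peptide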
# GLD-1 RNA inh: GLD-1-TGE RNA interaction inhibition (C. elegans); Q17339; purified GLD-1 + fluorescein TGE RNA, fluorescence polarization; inhibition, % at 5.96 µM; 320,000 compounds, 0.44% hits;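 active = percent inhibition above a per-plate cutoff, the plate mean of test compounds plus 3 SD, cut at about 30% in these data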
# Bim-Mcl-1: disrupts Bim peptide binding to human Mcl-1. Q07820. Bead-based flow cytometry, Bim peptide-Mcl-1 binding. inhibition, % at 10 µM. 190,000 compounds, 0.1% hits; in the data active = inhibition above about 40%
# Hits are given with their value; - = inactive; . = no result given. Rows were chosen to be rich in hits. Some 2.3% of all compounds tested hit in one or more screens of this group.
SMILES,Mcl1-Bid inh,Mcl1-Noxa inh,BCLXL inh,MCL1 BIM primary,GLD-1 RNA inh,Bim-Mcl-1
COc1ccc2nc(C)cc(SCC(=O)N/N=C/c3c(OC)ccc4ccccc34)c2c1,64,-,-,-,-,-
COc1cccc(-n2c(SCc3ccccn3)nc3c(c2=O)SCC3)c1,82,-,-,-,-,-
CCOC(=O)c1c(/N=C/c2ccccc2O)sc2c1CCC2,-,-,-,-,-,-
C[C@H]1[C@@H](OC(=O)CCC(=O)O)O[C@@H]2OC3(C)CC[C@H]4[C@H](C)CC[C@@H]1[C@@]24OO3,.,.,-,-,-,.
COC1=C/C(=C/c2c(N)n3c(nc2=O)sc2cc(S(C)(=O)=O)ccc23)C=CC1=O,-,54,-,-,-,.
CCCN1CCC(NC(=O)Cc2ccc(C)cc2)CC1,.,.,-,-,-,.
O=C(O)c1ccc(N2CCCCCC2)c(N2C(=O)c3ccccc3C2=O)c1,-,-,-,-,-,-
O=c1[nH]c(=S)[nH]c2nc(-c3ccccc3)cnc12,.,.,-,-,-,.
Cc1ccc(-c2csc3ncn(CC(=O)O)c(=O)c23)cc1C,.,.,-,-,-,.
Cn1nc(-c2ccc(Cl)cc2)c2cc(C(=O)NCCN3CCOCC3)sc21,94,-,-,-,-,-
Cc1cccc(/C=C(\C#N)C(=O)Nc2ccccn2)c1,.,.,37,-,-,.
O=[N+]([O-])c1ccc(Cl)c(/C=N/n2c(-c3cccnc3)n[nH]c2=S)c1,-,58,-,-,-,-
C[C@@H]1O[C@@H](Oc2c(-c3cc(O)c(O)c(O)c3)oc3cc(O)cc(O)c3c2=O)[C@H](O)[C@H](O)[C@H]1O,-,54,-,-,-,-
O=C(NCc1nnc2c(C(F)(F)F)cc(Cl)cn12)c1ccc(Br)o1,.,.,-,-,-,.
O=C(c1cccc(Oc2ccccc2)c1)N1CCN(c2ccccn2)CC1,-,-,-,-,-,-
C[C@](N)(Cc1ccc(O)c(O)c1)C(=O)O,-,-,.,.,.,-
COc1ccc2cc(OCC(=O)NNC(=O)Nc3ccc(C(C)=O)cc3)ccc2c1,.,.,-,-,-,.
NS(=O)(=O)c1ccc(CCNC(=O)Cc2ccc(S(=O)(=O)N3CCOCC3)s2)cc1,.,.,-,-,-,.
N=C1S/C(=C\c2ccc(-c3cccc(Cl)c3)o2)C(=O)N1c1nccs1,90.6,87.6,-,-,-,-
CC(=O)N1c2c(cc(Br)cc2S(=O)(=O)NCc2ccc(C)cc2)CC1C (stereo not drawn),.,.,-,-,-,.
CNc1sc(C(=O)c2ccc(F)cc2)c(N)c1-c1nc2ccccc2s1,-,92.2,-,-,-,-
COc1ccc(C)cc1N(CC(=O)N/N=C/c1ccccc1C(=O)O)S(=O)(=O)c1ccccc1,-,-,-,-,-,-
Cc1c(C(=O)N2CCCCC2)c(S(=O)(=O)N2c3ccccc3CC2C)c(C)n1C (stereo not drawn),.,.,-,-,-,.
COc1ccc(CNC(=O)c2cc3c(=O)n4ccccc4nc3n(Cc3cccnc3)c2=N)cc1,-,59,-,-,-,-
COc1cc(NC(=O)CSc2cc(C)c3cc(C)cc(C)c3n2)c(C(=O)O)cc1OC,-,-,-,-,-,.
SMILES,Mcl1-Bid inh,Mcl1-Noxa inh,BCLXL inh,MCL1 BIM primary,GLD-1 RNA inh,Bim-Mcl-1
O=C(Nc1cccc(-c2ccc3nncn3n2)c1)c1ccco1,-,-,-,-,-,41
O=c1c(Cl)c(O)c2cccc3c4ccccc4n1c23,-,65.5,-,-,-,-
NC(=O)C1CCN(S(=O)(=O)Cc2ccccc2Cl)CC1,-,-,-,-,-,-
Cc1cc(C)c2c(=O)n(CC(=O)N3CCC(N4CCCCC4)CC3)sc2n1,-,-,-,-,-,-
CCOC(=O)C1CCCN(C(=O)c2ccccc2NC(=O)C2=C(C)OCCS2)C1 (stereo not drawn),.,.,-,-,-,.
CCc1nn2c(=O)cc(COc3ccc(/C=C4\C(=N)N5N=C(C)SC5=NC4=O)cc3)nc2s1,-,77.3,-,-,-,-
CC(=O)N/C(=C/c1ccc2c(c1)OCO2)C(=O)NCCO,-,-,-,-,-,-
COC(=O)c1c(-c2cccnc2)csc1NC(=O)c1cc(C)on1,-,57.5,-,-,-,-
O=C(CCc1ccccc1)Nc1ccc(N2CCOCC2)cc1,-,53,-,-,-,-
COc1nc(-c2ccccc2)cc(-c2ccc3c(c2)OCO3)c1C#N,55.7,-,-,-,-,.
CCCCc1cc(=O)oc2cc(C)cc(OC(C)C(=O)NCc3ccncc3)c12 (stereo not drawn),.,.,-,-,-,.
O=C(c1cc2sccc2n1Cc1ccc(F)cc1)N1CCN(c2nc3ccccc3s2)CC1,-,-,79,-,-,-
Cc1ccc(-n2c(C)n[nH]c2=S)cc1C,97.3,-,-,-,-,-
CCCOc1ccc(-c2c(C(=O)N/N=C(\C)c3ccco3)nnn2-c2nonc2N)cc1,.,.,69,-,-,.
Cc1ccc(C)c(N(CC(=O)NC2CCCC2)C(=O)c2cc3cc4cc(C)ccc4nc3s2)c1,-,-,-,-,-,-
COc1ccc(NC(=O)CN(C)C(=O)c2c(C)nn(Cc3ccccc3)c2C)cc1,.,.,-,-,-,.
O=C(CN(Cc1ccc(F)cc1)S(=O)(=O)c1ccccc1)N1CCCCC1,-,62,-,-,-,-
Cc1cc(C)cc(N(CC(=O)O)S(=O)(=O)c2c(C)noc2C)c1,-,.,-,-,-,-
CC1(OC(=O)C2CCCC2)C(=O)C=C2C=C(c3ccsc3)OC=C2C1=O (stereo not drawn),-,51.1,-,-,-,.
O=C1/C(=C/c2ccco2)CCc2ccccc21,-,-,-,-,-,-
O=C(Nc1cccc(Cl)c1)Nc1nnc(-c2ccncc2)s1,-,91,-,-,-,-
CN(C)C(=O)c1cn(N(C)c2ncc(C(F)(F)F)cc2Cl)c(=O)c2ccccc12,61,-,-,-,-,-
CC(=O)c1ccc(OCC(O)CN2CCOCC2)cc1 (stereo not drawn),-,64.4,-,-,-,-
CCCCN(C(=O)Cn1ncc(Cl)c(Cl)c1=O)c1c(N)n(CC(C)C)c(=O)[nH]c1=O,-,66,-,-,-,.
CCN(CC)C(=O)CSc1nc2c(sc(=S)n2-c2ccccc2)c(=O)n1Cc1ccco1,-,-,50,-,-,-
SMILES,Mcl1-Bid inh,Mcl1-Noxa inh,BCLXL inh,MCL1 BIM primary,GLD-1 RNA inh,Bim-Mcl-1
CCc1cc(C(c2ccc(F)cc2)N2CCOCC2)c(NC(=O)c2ccccc2)s1 (stereo not drawn),67.5,-,-,-,-,-
O=C(O)CCCCCN1C(=O)/C(=C\c2ccncc2)SC1=S,-,-,-,-,-,-
COc1ccc(CCCc2nnc(SCc3nc4ccccc4c(=O)[nH]3)n2C)c(C)c1,-,-,-,-,-,.
CC(=O)Oc1ccccc1C(=O)O,.,.,-,-,-,.
CNC(=O)N1CCC(C(=O)c2c(C)c(C)c(C)c(C)c2C)CC1,.,.,-,-,-,.
O=C(c1ccc2nc(-c3ccco3)c(-c3ccco3)nc2c1)N1CCN(c2ccccc2)CC1,-,52.2,-,-,-,-
